According to PubChem BioAssay AID623955 (NMMLSC, 2012):
Potency and affinity values are given separately.

biological target: ATP-binding cassette sub-family B member 6 (Homo sapiens) (UniProt Q9NP58); assay: concentration-dependent ABCB6 porphyrin transport blockade – K562-ABCB6 cells, flow cytometry, cherry pick 1, dose response (AID 623955); conditions: K562-ABCB6 porphyrin fluorescence, 1 h; series mostly up to 100 µM; response, lower = inhibition: at the top concentration
Sequence (Q9NP58 whole entry, looked up): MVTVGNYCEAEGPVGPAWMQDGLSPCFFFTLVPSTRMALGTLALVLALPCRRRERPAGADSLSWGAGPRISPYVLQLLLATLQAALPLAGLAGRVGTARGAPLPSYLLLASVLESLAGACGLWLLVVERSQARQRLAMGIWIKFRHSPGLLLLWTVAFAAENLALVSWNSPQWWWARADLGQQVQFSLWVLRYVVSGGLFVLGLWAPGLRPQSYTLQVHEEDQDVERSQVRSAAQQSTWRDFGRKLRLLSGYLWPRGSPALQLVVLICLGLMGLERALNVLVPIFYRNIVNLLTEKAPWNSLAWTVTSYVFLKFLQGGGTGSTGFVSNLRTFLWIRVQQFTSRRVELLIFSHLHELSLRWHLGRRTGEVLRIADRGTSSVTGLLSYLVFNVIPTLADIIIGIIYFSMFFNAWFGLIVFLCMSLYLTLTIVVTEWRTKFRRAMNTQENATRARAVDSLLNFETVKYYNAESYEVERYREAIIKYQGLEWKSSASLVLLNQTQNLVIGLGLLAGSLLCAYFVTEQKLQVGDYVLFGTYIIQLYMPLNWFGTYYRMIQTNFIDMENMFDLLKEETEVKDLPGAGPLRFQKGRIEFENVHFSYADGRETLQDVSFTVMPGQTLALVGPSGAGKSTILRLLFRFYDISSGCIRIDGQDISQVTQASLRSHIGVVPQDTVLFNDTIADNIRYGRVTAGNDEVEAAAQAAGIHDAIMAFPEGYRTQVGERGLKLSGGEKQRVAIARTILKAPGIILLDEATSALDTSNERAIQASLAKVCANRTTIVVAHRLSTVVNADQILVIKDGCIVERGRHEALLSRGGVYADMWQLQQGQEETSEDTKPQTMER

response, lower = inhibition, inactive:
CC1CCN(c2ccc3nnc(CCC(=O)N4CCCCC4)n3n2)CC1 97.7%, O=C(CCc1nnc2ccc(N3CCC4(CC3)OCCO4)nn12)N1CCCCC1 104%, CCC(C)NC(=O)CCc1nnc2ccc(N3CCC(C)CC3)nn12 (stereo unspecified) 103%, CCOC(=O)CNC(=O)CCc1nnc2ccc(N3CCC(C)CC3)nn12 96.3%, CCOC(=O)C1CCN(C(=O)CCc2nnc3ccc(N4CCN(C)CC4)nn23)CC1 92.3%, CC1CCN(c2ccc3nnc(CCC(=O)NC(C)C)n3n2)CC1 104%
